From PMC5836133, “The intracellular immune receptor Rx1 regulates the DNA-binding activity of a Golden2-like transcription factor”
In all, about 16,000 sequences were measured (“e-score”: median about -0.044, highest 2% from about 0.38 on). The entries come from a sample that favours the highest values as a whole.

Biological target: T1, GST-NbGlk1(82-244) (Nicotiana benthamiana)
T1 chain: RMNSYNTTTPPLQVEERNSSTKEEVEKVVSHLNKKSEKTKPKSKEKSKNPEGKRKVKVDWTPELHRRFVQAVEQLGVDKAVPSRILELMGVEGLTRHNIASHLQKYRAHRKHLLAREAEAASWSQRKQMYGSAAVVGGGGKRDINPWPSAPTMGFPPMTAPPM
Test: protein-binding microarray; NbGlk1 is a Golden2-like transcription factor of Nicotiana benthamiana; high values mean tight binding
Conditions: protein: recombinant; tags: GST (pTH6838); dsDNA, one strand shown

Row | Sequence | binding signal [E-score]
1 | ATATCCTA | 0.416 ± 0.0447
2 | ATCACAGA | 0.217 ± 0.141
3 | ATTACGTC | 0.277 ± 0.0973
4 | AGCGGATA | 0.27 ± 0.022
5 | AGTAAGAA | 0.214 ± 0.0216
6 | ATCGGAAA | 0.25 ± 0.0729
7 | AGATCCCG | 0.32 ± 0.0375
8 | ATTTGTAA | 0.266 ± 0.0497
9 | ATATTTCG | 0.347 ± 0.00521
10 | ACGTGGAT | 0.283 ± 0.0431
11 | ACTGTGAT | 0.208 ± 0.0601
12 | AATATACG | 0.253 ± 0.0484
13 | AATCAGAT | 0.341 ± 0.0502
14 | ATCTAATG | 0.243 ± 0.0558
15 | ACTAAAAT | 0.281 ± 0.0324
16 | AATCAAAA | 0.296 ± 0.0471
17 | AATATTCT | 0.313 ± 0.0605
18 | AAGAATCG | 0.374 ± 0.0323
19 | AGAATCCA | 0.456 ± 0.0261
20 | AATCATAC | 0.263 ± 0.039
21 | ATCTGCTG | 0.291 ± 0.0162
22 | AATATACA | 0.21 ± 0.00993
23 | CACGATTA | 0.202 ± 0.0336
24 | ATTACATG | 0.293 ± 0.0579
25 | AATCAGAA | 0.333 ± 0.0384

Row | Sequence | binding signal [E-score]
26 | ACTAAGAT | 0.231 ± 0.0287
27 | AAATCAAG | 0.318 ± 0.0251
28 | AATTAGAT | 0.224 ± 0.00637
29 | ATCTAGTA | 0.316 ± 0.0615
30 | AATCAAGA | 0.308 ± 0.0329
31 | ATAATCAA | 0.216 ± 0.00752
32 | AATCTGCG | 0.444 ± 0.00526
33 | ATCTAAGA | 0.26 ± 0.0102
34 | ACGCGGAT | 0.235 ± 0.023
35 | AATCAGAG | 0.229 ± 0.0948
36 | AATATCAA | 0.322 ± 0.0489
37 | AATGCGAT | 0.246 ± 0.145
38 | AATCTATC | 0.366 ± 0.0334
39 | AATCTTCA | 0.388 ± 0.01
40 | ATACTGTA | 0.274 ± 0.0926
41 | ATATATGG | 0.224 ± 0.0844
42 | ACCGGATA | 0.262 ± 0.0765
43 | CAGCAATC | 0.339 ± 0.0127
44 | AAGATATT | 0.393 ± 0.0518
45 | AATCCTGG | 0.3628 ± 0.00311
46 | ATTTCGCA | 0.279 ± 0.0966
47 | AAATATAG | 0.237 ± 0.00681
48 | AATCTCCC | 0.387 ± 0.0218
49 | AAATACGG | 0.207 ± 0.0643
50 | ACGAATCC | 0.361 ± 0.00735

Row | Sequence | binding signal [E-score]
51 | ATCTTAAT | 0.321 ± 0.00718
52 | AGATATTG | 0.375 ± 0.0495
53 | ATATGCTG | 0.258 ± 0.0732
54 | ATACATAT | 0.204 ± 0.0258
55 | AGATCGGG | 0.239 ± 0.0369
56 | ATCTGCGA | 0.35 ± 0.033
57 | AATCTTAG | 0.393 ± 0.0231
58 | AATCCGCG | 0.396 ± 0.0375
59 | ATCGCGAG | 0.33 ± 0.00694
60 | ACAAGATC | 0.2947 ± 0.00243
61 | ATTCCCCA | 0.256 ± 0.075
62 | ATCCCGCA | 0.289 ± 0.00853
63 | ATCTAACC | 0.266 ± 0.0179
64 | AATCTTGC | 0.3479 ± 0.00119
65 | AATCGATG | 0.268 ± 0.0785
66 | CAGAATCC | 0.447 ± 0.0238
67 | ACAGAAAT | 0.248 ± 0.0234
68 | AACGATTC | 0.214 ± 0.0649
69 | AATCCCAA | 0.367 ± 0.00919
70 | AGATATCG | 0.462 ± 0.00283
71 | ATCCAAAA | 0.261 ± 0.0307
72 | AGATATGC | 0.415 ± 0.012
73 | ATAAGATC | 0.33 ± 0.000581
74 | ATTCTAGA | 0.2 ± 0.0443
75 | ATTACGAA | 0.341 ± 0.0714

Row | Sequence | binding signal [E-score]
76 | AGATCGCT | 0.346 ± 0.00634
77 | CACCGATA | 0.256 ± 0.0751
78 | AGATCTCA | 0.413 ± 0.0152
79 | AATCCTAC | 0.3426 ± 0.00211
80 | CAATCTAG | 0.3742 ± 0.000815
81 | CACGTATC | 0.216 ± 0.0457
82 | ATTAAATC | 0.217 ± 0.0673
83 | CACGATCG | 0.23 ± 0.0866
84 | AGAATATG | 0.253 ± 0.0505
85 | AGGATATC | 0.469 ± 0.00696
86 | ATCCAATC | 0.254 ± 0.066
87 | CAGAATCG | 0.33 ± 0.0217
88 | AATCGACG | 0.243 ± 0.0212
89 | AGGATATG | 0.301 ± 0.025
90 | ATTGCATG | 0.221 ± 0.0421
91 | AATTGCGT | 0.233 ± 0.0124
92 | AATCTATG | 0.38 ± 0.0331
93 | AATCACCA | 0.26 ± 0.00706
94 | ACATAGAT | 0.223 ± 0.0149
95 | ATCACACA | 0.274 ± 0.0193
96 | AAATTACG | 0.317 ± 0.00783
97 | AGAATCAG | 0.39 ± 0.0152
98 | ATCTTCGC | 0.237 ± 0.0198
99 | CAATCTGA | 0.375 ± 0.0502
100 | ACGTAATA | 0.285 ± 0.0122

Row | Sequence | binding signal [E-score]
101 | AAATCGTA | 0.373 ± 0.0227
102 | CAAGATTC | 0.406 ± 0.00476
103 | AAGATACT | 0.2834 ± 0.00149
104 | AATCCTTG | 0.336 ± 0.0164
105 | ACGATCCT | 0.272 ± 0.0244
106 | ATTTCTTG | 0.258 ± 0.105
107 | AATATCGT | 0.322 ± 0.0372
108 | ATCACGTA | 0.257 ± 0.0112
109 | ATCCGAGA | 0.308 ± 0.0203
110 | AATGGATA | 0.3 ± 0.0974
111 | AAGATCCA | 0.24 ± 0.0941
112 | AGACAATC | 0.3189 ± 0.000404
113 | AGATCGCG | 0.464 ± 0.00467
114 | AAATCCAA | 0.426 ± 0.042
115 | AAAAGATT | 0.388 ± 0.0102
116 | ATCCTCCA | 0.285 ± 0.089
117 | ATCTCCAA | 0.342 ± 0.0598
118 | ATATGAAA | 0.266 ± 0.036
119 | ATCAAATC | 0.36 ± 0.00877
120 | AATGAAAT | 0.236 ± 0.00744
121 | AAGATATA | 0.3097 ± 0.00108
122 | AACGAAAT | 0.344 ± 0.0502
123 | ACAAATCG | 0.297 ± 0.0369
124 | CAGATACG | 0.391 ± 0.0206
125 | AATCCAAT | 0.408 ± 0.0114

Row | Sequence | binding signal [E-score]
126 | AATATATA | 0.27 ± 0.0135
127 | AGTATCTC | 0.235 ± 0.067
128 | AATCTTCG | 0.404 ± 0.0151
129 | AATCCAGA | 0.349 ± 0.0199
130 | AACATAAT | 0.233 ± 0.0831
131 | AATCCTAA | 0.395 ± 0.0218
132 | ATCTGAGG | 0.265 ± 0.031
133 | AAATCAAA | 0.309 ± 0.0265
134 | AGGAATCG | 0.295 ± 0.0158
135 | CAAATCTA | 0.412 ± 0.0148
136 | ATTTGCAA | 0.304 ± 0.00257
137 | AATCCCTC | 0.293 ± 0.0225
138 | ATATCACG | 0.347 ± 0.0113
139 | ACGGATAT | 0.381 ± 0.03
140 | ATTACACC | 0.334 ± 0.0466
141 | ATATCGCA | 0.355 ± 0.0163
142 | AAAATTTC | 0.276 ± 0.00552
143 | ATATATAT | 0.244 ± 0.0459
144 | ATGCGTAA | 0.21 ± 0.0884
145 | AAATCTTA | 0.44 ± 0.0386
146 | ACGAGATC | 0.41 ± 0.00651
147 | ATCTCGCA | 0.324 ± 0.0204
148 | AAAATACG | 0.286 ± 0.0671
149 | AAAATTTA | 0.248 ± 0.0263
150 | AAATATCA | 0.367 ± 0.0296

Row | Sequence | binding signal [E-score]
151 | ATTCCAAC | 0.2142 ± 0.000545
152 | ATTACCGC | 0.289 ± 0.0145
153 | AAAGATTG | 0.335 ± 0.0169
154 | ACAAATAA | 0.23 ± 0.0836
155 | ATAGTAAT | 0.315 ± 0.0567
156 | CAGATCCG | 0.266 ± 0.0152
157 | AAATCTCG | 0.4626 ± 0.00233
158 | AGCGCGAT | 0.325 ± 0.0563
159 | AGATCGCA | 0.396 ± 0.016
160 | ATTCTTCC | 0.221 ± 0.0993
161 | ACAATCTC | 0.373 ± 0.047
162 | ATCCTAGC | 0.237 ± 0.018
163 | AGGTAATC | 0.416 ± 0.00105
164 | CAAATACG | 0.225 ± 0.0583
165 | AATCTGCC | 0.34 ± 0.133
166 | AAGATCGC | 0.398 ± 0.00727
167 | ATCCGCCG | 0.216 ± 0.0636
168 | ATATGCTA | 0.224 ± 0.0529
169 | ATCAGCGA | 0.229 ± 0.0488
170 | AAGAGATA | 0.309 ± 0.0135
171 | AAATATGG | 0.272 ± 0.0577
172 | ATTCTCAG | 0.32 ± 0.0298
